Source: PubChem BioAssay (National Center for Advancing Translational Sciences (NCATS))
TCR activator: activators of T cell receptors | primary human leukocytes, anti-CD3, IL-2 HTRF, 48 h | Potency, µM (top dose mostly 9.22 µM), inactives show at the top dose activation of IL-2 secretion, usual class: activators | 330,000 tested, under 10 active | AID 504894; note: % of control where 0% means no effect
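Readout: HTRF IL-2, Eu-cryptate/d2 antibody pair, 320nm excitation, 665nm emission. Stimulus: a-CD3 beads, no co-stimulation. Cells: primary human leukocytes. Exposure: 48 hr with compound.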
LDHA block: LDHA (human) enzyme inhibition | P00338 | purified LDHA, NADH/diaphorase-resazurin fluorescence; stronger effect = lower value | activity change, % (values are at about 110 or 230 µM) | hit rate 0.15% among 480,000 | AID 1347041; in the data active = activity change below about -30%; inconclusive = mostly about -25% to -30%;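 note: plate controls were DMSO wells for no effect and wells without enzyme for full effect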
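Enzyme activity of human lactate dehydrogenase 5 (2 nM; 0.06 mM NADH, 0.2 mM pyruvate, 5 min, RT) is measured via a resazurin/diaphorase fluorescence readout of residual NADH.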
pAkt inh: inhibitors of Akt phosphorylation; Neuro2A IGF-stimulated pAkt S473 HTRF, 20 min; stronger effect = lower value; activity change, % for hits at 50 µM; hit rate 0.32% among 360,000; in the data active = activity change below about -80%; inconclusive = mostly about -51% to -80%; note: % is set by controls: 0 for no effect and ±100 for the full control effect
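Single-point screen (50 µM final compound) in Neuro2A cells stimulated 20 min with 6 nM IGF at 37 deg C. After lysis, Ser473-phosphorylated Akt read by HTRF (ex 330 nm, em 615/665 nm) as the 665/615 ratio.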
TSHR antag: human thyrotropin receptor antagonism | hit rate 0.2% among 330,000 | TSHR-expressing cells, TSH-stimulated cAMP HTRF, 2 h; stronger effect = lower value | AID 504810 | activity change, negative = inhibition, % at 11.5 µM | P16473;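 active = activity change below a set negative limit, meaning inhibition stronger than a set level, cut at about -70% in these data; inconclusive = activity change between two set negative limits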; note: % is set by controls: 0 for no effect and ±100 for the full control effect
Target sequence (P16473 whole entry, looked up): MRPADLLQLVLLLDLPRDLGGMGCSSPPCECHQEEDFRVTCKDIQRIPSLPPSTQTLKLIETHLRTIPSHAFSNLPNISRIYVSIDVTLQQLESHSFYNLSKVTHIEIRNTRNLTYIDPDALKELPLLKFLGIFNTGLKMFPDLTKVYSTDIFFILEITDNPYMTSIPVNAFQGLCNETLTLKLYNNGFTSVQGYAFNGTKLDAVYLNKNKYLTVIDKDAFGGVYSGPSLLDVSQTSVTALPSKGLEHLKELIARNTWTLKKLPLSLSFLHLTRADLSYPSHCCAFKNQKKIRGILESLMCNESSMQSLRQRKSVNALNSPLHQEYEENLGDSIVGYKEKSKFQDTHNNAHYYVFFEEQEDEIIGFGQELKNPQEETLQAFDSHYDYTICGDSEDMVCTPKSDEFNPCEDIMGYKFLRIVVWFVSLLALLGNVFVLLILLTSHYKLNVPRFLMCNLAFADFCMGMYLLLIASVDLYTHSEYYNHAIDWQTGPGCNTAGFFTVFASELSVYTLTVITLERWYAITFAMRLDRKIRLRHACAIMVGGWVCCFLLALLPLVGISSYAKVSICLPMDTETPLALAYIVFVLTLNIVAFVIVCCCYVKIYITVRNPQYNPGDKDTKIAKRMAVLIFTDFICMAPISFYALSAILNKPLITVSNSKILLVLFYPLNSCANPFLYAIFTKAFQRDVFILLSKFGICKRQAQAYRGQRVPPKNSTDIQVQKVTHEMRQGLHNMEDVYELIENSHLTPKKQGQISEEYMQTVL
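Inhibition of cAMP made by TSHR-expressing cells under TSH stimulation (4nM final, EC80; 2 h, 37 deg C) is quantified with a one-step lysis HTRF kit, anti-cAMP cryptate versus cAMP-d2.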
GRP78 ERSR act: ER stress response induction in glioma; U87-MG GRP78 promoter luciferase reporter, 16 h; Potency, µM, without a hit: at the highest dose activation, most hits filed as activators; hit rate 0.02% among 420,000; AID 602332; note: potency is the fitted concentration of half-maximal effect; series mostly up to about 76 µM; % of control where 0% means no effect; nearly all actives have a fitted effect of over 35% in size
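Stably transfected U87-MG human glioma cells carrying a GRP78-based luminescent sensor were seeded at 1000 cells/well, pin-dosed with compounds and incubated 16 h. Luciferase reagent was then added, and end-point luminescence was read after 10 min at room temperature.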
RGS4 inh: human RGS4 inhibition. P49798. Transcreener GDP fluorescence polarization, RGS4-accelerated GTP hydrolysis. Potency, µM (titrated, usually from 114 µM), for inactives: at the highest dose activity change, negative = inhibition, actives largely listed as inhibitors. hit rate 0.039% among 390,000. AID 504845; note: potency is the fitted concentration of half-maximal effect; % is set by controls: 0 for no effect and ±100 for the full control effect; nearly all actives have a fitted effect of over 75% in size
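MLSMR compounds (23 nl, pin-transferred) preincubated 10 min at room temperature with a 500nM (2x) first reagent, then RGS4 at 900nM (2x) plus Transcreener GDP mix added; fluorescence polarization (620/688 nm) read before and after 90 min at 30 °C.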
Starred values were filed as active, the others as inactive; i = inactive; ? = inconclusive; . = not tested or not shown; [ ] = another dose, or the depositor's remark. Only some compounds are listed: those with a hit (about 0.55% of all), similar ones and a draw of the others. Unless noted, calls come from the whole dose curve; as a rule, active = well fitted curve in the direction sought with a large enough effect; inconclusive = small, poorly fitted or top-dose-only effect, or another doubt; inactive = no such curve, though single readings can be large; an effect the other way counts as inactive or inconclusive.

SMILES	TCR activator	LDHA block	pAkt inh	TSHR antag	GRP78 ERSR act	RGS4 inh
COc1cc(/C=C2\SC(=S)N(C(C(=O)O)c3ccccc3)C2=O)cc(OC)c1OC (stereo not given)	-2%	-10	i	14	32µM*	-25%
Cc1c(C(=O)Nc2ccc(Cl)cc2)c2ccccn2c1C(=O)c1ccc(F)cc1	0%	-3	-110%*	21	-5%	-23%
COc1ccc(/C=C2\C(=O)ON=C2c2ccccc2)cc1	3%	-32*	i	-8	-1%	-100%[56.9 µM]
CCCCCCCCCCC/C=C\C/C=C\CCCC(=O)O	.	.	.	.	-4%	?
CNC(=O)CSc1nnc(-c2ccncc2)n1Cc1ccccc1	1%	-17	-112%*	0	0%	20%
O=C(NCCO)c1cc(-c2ccc(Cl)cc2)nc2ccccc12	.	1	.	.	.	.
Fc1cccc(Cl)c1CNCc1cccnc1	-1%	0	i	-106*	-1%	-26%
N#Cc1c(N)nc(SCC(=O)OCc2ccccc2)c(C#N)c1-c1ccco1	.	-4	i	-78*	-6%	-27%
Cc1ccc(S(=O)(=O)N2CCN(C(=O)CN3CCCCC3)C2)cc1	22%	0	-101%*	-1	-5%	25%
CCOC(=O)C1=C(C)N=C2SC(C(=O)OC)=CC(=O)N2C1c1cccc(OC)c1 (stereo not given)	0%	1	i	19	-3%	-36%
CC(C)OC(=O)CSc1nnc(CNc2nc(-c3ccccc3)cs2)n1C	-1%	-2	-103%*	3	-3%	-23%
S=c1sc(SCc2ccccc2)c(SCc2ccccc2)s1	.	11	.	.	.	.
COc1cccc(C2CC(=O)Nc3nc(N)sc32)c1OCc1ccc(F)cc1 (stereo not given)	.	82	.	.	.	.
CCOc1ccc(-c2nc3cc(NC(=O)c4cccc(C)c4)ccc3o2)cc1	.	0	.	.	.	.
CN(C)CCCNCC(=O)c1c(-c2ccccc2)n(C)c2ccccc12	-4%	-37*	i	23	-5%	-53%
O=C1CC(N2CCN(c3nc4ccccc4s3)CC2)C(=O)N1Cc1cccs1 (stereo not given)	-2%	-14	-143%*	-29	0%	38%
CCCCn1cnc2sc(-c3ccccc3)cc2c1=O	-6%	-10	i	27	0%	-13%
CC1(C)CC(=O)C2=C(C1)Nc1cc3c(cc1C2c1ccc(OCC(=O)O)cc1)OCO3 (stereo not given)	.	2	.	.	.	.
CCc1ccc(NC(=O)CS(=O)CC(=O)Nc2ccc(-n3cnnn3)c(C)c2)cc1 (stereo not given)	0%	-32*	i	6	0%	9%
O=C(CSc1nnc(Cc2cccs2)n1-c1ccccc1)NCc1ccc2c(c1)OCO2	5%	3	-85%*	-3	-6%	-3%
O=C(c1cccnc1)N1CCN(Cc2cccc(Br)c2)CC1	3%	-20	i	12	0%	22%
COc1ccc(CN(C(=O)c2cc(=O)[nH]c3ccc(S(=O)(=O)N4CCOCC4)cc23)C2CC2)cc1	.	6	.	.	.	.
CCn1c2ccccc2c2cc(CN3CCN(S(=O)(=O)Cc4ccccc4)CC3)ccc21	5%[46.1 µM]	-30*	i	-1	-4%	-1%
CC1CCN(CCOCCOc2ccc(Cl)cc2Br)CC1	-17%	-34*	i	-8	-4%	-3%
C=CCn1c(C)cc(C(=O)CSc2nc3ccccc3c(=O)[nH]2)c1C	2%	0	-110%*	-31	-5%	-38%[11.4 µM]
SMILES	TCR activator	LDHA block	pAkt inh	TSHR antag	GRP78 ERSR act	RGS4 inh
COC(=O)N/N=C/c1ccc([N+](=O)[O-])o1	-1%[46.1 µM]	10	-115%*	-11	0%	3%
Cc1[nH]c2ccccc2c1C(c1ccc(Cl)cc1)c1c(C)[nH]c2ccccc12	.	7	.	.	.	.
CCCCN(C)C(=O)Cn1c(=O)c(S(=O)(=O)c2ccccc2)cc2ccccc21	.	-21	.	.	.	.
CS(=O)Cc1cccc(C(=O)Nc2nc(-c3ccccn3)cs2)c1 (stereo not given)	.	15	.	.	.	.
COc1ccc(-c2c(C(C)=O)c(C)nc3sc4c(c23)NC(c2ccccc2)NC4=O)cc1 (stereo not given)	12%	-5	-85%*	-7	-3%	-12%
O=C(Nc1cccc(S(=O)(=O)N2CCCCC2)c1)c1ccc2c(=O)n3c(nc2c1)CCCCC3	0%[46.1 µM]	-3	i	-77*	0%	2%
O=C(/C=C/c1c[nH]c2ccccc12)C(F)(F)F	.	-17	.	.	.	.
CCn1c(=O)c([N+](=O)[O-])c(Cl)c2ccccc21	8%	1	i	-79*	-15%	?
COC(=O)c1c(C)[nH]c(-c2cc(OC)c(OC)c(OC)c2)c1C1C(=O)Nc2ccc(F)cc21 (stereo not given)	.	59	.	.	.	.
Clc1ccccc1-c1nn2c(-c3ccc4ccccc4n3)nnc2s1	.	0	.	.	.	.
CCNc1nc(SC(C)C(=O)NC2CC2)nc2ccccc12 (stereo not given)	.	-14	.	.	.	.
CC(C(=O)Nc1ccc2c(c1)OCO2)N(C)CC(=O)Nc1ccccc1Cl (stereo not given)	-22%	-3	i	.	-3%	28%
CC(C)CCNc1nc(-c2ccc(S(C)(=O)=O)cc2)cs1	.	1	.	.	.	.
COc1ccc(-c2nnc(SCc3ccccn3)n2C)cc1	-4%[46.1 µM]	-1	-107%*	-1	-1%	-12%[11.4 µM]
COc1ccc(CCNC(=O)CN2C(=O)C3(OCCCO3)c3ccccc32)cc1OC	11%	-1	-90%*	-3	-3%	-9%
COc1ccc2cc(S(=O)(=O)c3ccc(C(C)C)cc3)c(=O)oc2c1	.	2	.	.	.	.
CCCCCCCC(=O)OC[C@H](CO)OC(=O)CCCCCCC	.	.	.	.	-1%	?
Cc1ccc(NC(=O)CSc2nc(-c3ccc(C(C)(C)C)cc3)nc3cc(=O)[nH]n23)cc1C	.	-41*	.	.	-1%	-18%
CCOC(=O)c1c(S(=O)(=O)NCC(=O)Nc2cccc(C)c2C)c(C)n(C)c1C	6%	-2	i	-112*	1%	-3%
COc1cc(OC)c(C2CC(=O)Oc3n[nH]c(-c4ccccc4)c32)cc1OC (stereo not given)	.	13	.	.	.	.
Brc1cccc(OCCN2CCCCC2)c1	-1%[46.1 µM]	-33*	i	5	-3%	-17%
O=C(CN1C(=O)C2CCCCC2C1=O)Nc1cccc(C(F)(F)F)c1 (stereo not given)	4%[46.1 µM]	-3	i	-7	-3%	-4%
N#CCCn1c(C2CCCCC2)nc2ccccc21	-6%	-6	-122%*	0	-6%	-8%
COc1cccc(-n2nc3c(-n4ncc(C#N)c4N)nnc(C)c3c2C)c1	0%[46.1 µM]	0	-123%*	11	-2%	-6%
